Assay [1] can be described thus: qHTS assay to identify small molecule antagonists of the estrogen related receptor (ERR) signaling pathway from Tox21 library - cell viability counter screen (AID 1224834). Further: nearly all actives have a fitted effect of over 30% in size. Further: potency means the concentration at half of the fitted maximal effect. The procedure, abridged: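 ERR reporter cells, 2,000 per well, rested 6 h, then exposed to compound in DMSO for 17.5 hours at 37 C. Viability read as fluorescence after 30 min with CellTiter-Fluor.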
A general note: In qHTS, concentration-response curves come from the screen itself.

Assay [2] deals with Luciferin 4-monooxygenase (Photinus pyralis) (UniProt P08659). Briefly: qHTS assay to identify small molecule inhibitors of firefly luciferase (AID 1224835). Further: nearly all actives have a fitted effect of over 25% in size. Further: potency means the concentration at half of the fitted maximal effect. An outline of the steps: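 Quantitative HTS format; KM concentrations of both substrates. Purified P. pyralis FLuc activity quantified from luminescence images.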
Sequence of Luciferin 4-monooxygenase (Photinus pyralis) (P08659 whole entry, looked up): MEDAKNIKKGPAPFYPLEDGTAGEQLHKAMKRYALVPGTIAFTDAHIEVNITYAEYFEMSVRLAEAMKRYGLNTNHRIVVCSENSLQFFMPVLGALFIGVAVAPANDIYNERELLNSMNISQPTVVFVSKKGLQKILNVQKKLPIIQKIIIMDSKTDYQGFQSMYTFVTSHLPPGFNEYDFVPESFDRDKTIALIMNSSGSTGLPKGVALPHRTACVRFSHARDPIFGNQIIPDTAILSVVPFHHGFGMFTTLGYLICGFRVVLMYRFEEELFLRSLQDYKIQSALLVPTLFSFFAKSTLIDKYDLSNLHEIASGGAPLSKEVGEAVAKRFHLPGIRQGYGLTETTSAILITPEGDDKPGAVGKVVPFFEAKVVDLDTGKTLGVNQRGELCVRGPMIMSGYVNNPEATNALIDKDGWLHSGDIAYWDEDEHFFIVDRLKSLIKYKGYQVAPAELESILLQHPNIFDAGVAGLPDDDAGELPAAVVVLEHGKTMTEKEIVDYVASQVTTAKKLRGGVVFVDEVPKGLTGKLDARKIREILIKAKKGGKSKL
Assay [3] is described as follows: qHTS assay to identify small molecule agonists of the constitutive androstane receptor (CAR) signaling pathway - cell viability counter screen (AID 1224836). Further: nearly all actives have a fitted effect of over 45% in size. Further: potency means the concentration at half of the fitted maximal effect. An outline of the steps:
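Viability read-out: CellTiter-Fluor fluorescence after 23 h compound exposure at 37 C/5% CO2 in double-stable HepG2-CYP2B6-hCAR cells, with PK11195 present at 0.75 uM final; compounds tested in 15-point titration.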

Assay [4] has as its target Nuclear receptor subfamily 1 group I member 3 (Homo sapiens) (UniProt Q14994). Briefly: qHTS assay to identify small molecule antagonists of the constitutive androstane receptor (CAR) signaling pathway (AID 1224838). Further: nearly all actives have a fitted effect of over 40% in size. The procedure, abridged:
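HepG2 cells stably carrying hCAR and a CYP2B6-2.2kb luciferase reporter, seeded 4 hrs before compound (15 concentrations). Stimulated with 50 nM CITCO for 24 hr at 37 C. ONE-Glo luminescence read after 30 min at room temperature.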

Assay [5] has the same target. Briefly: qHTS assay to identify small molecule agonists of the constitutive androstane receptor (CAR) signaling pathway (AID 1224839). Further: nearly all actives have a fitted effect of over 15% in size. Further: potency means the concentration at half of the fitted maximal effect. The procedure, abridged: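 Luminescence read-out (ONE-Glo, 30 min, room temperature) from double-stable HepG2-CYP2B6-hCAR cells exposed 24 h to 15-point compound series in presence of 0.75 uM PK11195 final.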
The nature of assay [6]: qHTS assay to identify small molecule antagonists of the estrogen related receptor signaling pathway with the pleiotropic PPARgamma coactivator (PGC) from Tox21 10K library - cell viability counter screen (AID 1224840; active means well fitted cell-killing curve with a large enough effect in the repeat runs, not every such curve was filed as active; further: nearly all actives have a fitted effect of over 40% in size; further: potency means the concentration at half of the fitted maximal effect). An outline of the steps: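 PGC/ERR cells (2,000/well) plated 6 h, then compound-treated for 17.5 h at 37 C. Viability measured by CellTiter-Fluor fluorescence after 30 min at 37 C, multiplexed with the pathway assay.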

Assay [7] can be described thus: qHTS assay to identify small molecule agonists of H2AX (AID 1224845; active means well fitted activation curve with a large enough effect in the signal ratio in the repeat runs, not every such curve was filed as active; the % refers to the signal ratio). The procedure, abridged: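 Wild-type CHO-K1 cells plated overnight, then exposed 3 hr at 37C to compounds at 15 concentrations (0.76% DMSO). Lysed, then HTRF anti-pH2AX(S139)-cryptate/anti-H2AX-d2 detection after 24 hr at room temperature; emissions 665 and 620 nm.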
The nature of assay [8]: qHTS assay to identify small molecule agonists of H2AX - cell viability counter screen (AID 1224847; calls by dose curve; further: top concentration of the series differs between compounds; nearly all actives have a fitted effect of over 30% in size). An outline of the steps:
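CHO-K1 wt, 1000 cells/well, o/n 37C; cpds 15 conc, 3 h 37C, 0.76% DMSO; CellTiter-Glo, 30 min RT, luminescence.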

Assay [9] in a line: qHTS RealTime-Glo MT Cell Viability Assay in HepG2 cells - 24 hour (AID 1224867). Further: nearly all actives have a fitted effect of over 50% in size. An outline of the steps:
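Cell number in HepG2 cultures estimated from NanoLuc luminescence generated by metabolic reduction of a prosubstrate by living cells. The homogeneous, nonlytic format allowed repeated reads at 0, 8, 16, 24, 32 and 40 h of compound exposure.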

Assay [10] is described as follows: qHTS RealTime-Glo MT Cell Viability Assay in HEK293 cells - 32 hour (AID 1224868). Further: nearly all actives have a fitted effect of over 50% in size. Further: potency means the concentration at half of the fitted maximal effect. An outline of the steps: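 Homogeneous bioluminescent viability format in HEK293 cells (600 cells/well). Following 5 h at 37 C/5% CO2, 23 nL compound was pintooled; the signal was measured repeatedly during 40 h incubation.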
The nature of assay [11]: A CellTox Green Cytotoxicity Assay to monitor cytotoxicity in HEK293 cells - 0 hour (AID 1224869). Further: nearly all actives have a fitted effect of over 50% in size. The procedure, abridged: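 HEK293 cells, 600/well, were preincubated 5 hours and then exposed to compounds at 37 C for up to 40 hours. A cell-impermeant cyanine dye staining dead-cell DNA was read by fluorescence at 0, 8, 16, 24, 32 and 40 h time points.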
Assay [12] is described as follows: qHTS RealTime-Glo MT Cell Viability Assay in HepG2 cells - 40 hour (AID 1224870). Further: nearly all actives have a fitted effect of over 50% in size. The procedure, abridged: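 HepG2 cells mixed with RealTime-Glo MT reagents (NanoLuc plus cell-permeant prosubstrate) were seeded at 600 cells/well, incubated 5 h at 37 C/5% CO2, then pinned with compounds in DMSO; nonlytic luminescence tracked viability during 40 h treatment.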
The nature of assay [13]: qHTS assay to identify small molecule antagonists of the constitutive androstane receptor (CAR) signaling pathway - cell viability counter screen (AID 1224837). Further: nearly all actives have a fitted effect of over 45% in size. An outline of the steps: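 HepG2 cells stably carrying hCAR and CYP2B6-2.2kb reporter, stimulated with 50 nM CITCO and compounds at 15 concentrations for 23 h at 37 C. Viability measured by CellTiter-Fluor fluorescence.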

The nature of assay [14]: qHTS assay to identify small molecule antagonists of the estrogen related receptor signaling pathway with the pleiotropic PPARgamma coactivator (PGC) from Tox21 10K library (AID 1224841; call rule not given here). The procedure, abridged: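 PGC/ERR cell line, 2,000 cells/well, pre-incubated 6 hours at 37 C, then exposed to compounds for 18 hours at 37 C; luciferase read with One-Glo luminescence after 30 min at room temperature.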

Assay [15] in a line: qHTS assay to identify small molecule agonists of the estrogen related receptor signaling pathway with the pleiotropic PPARgamma coactivator (PGC) from Tox21 10K library (AID 1224842). Further: nearly all actives have a fitted effect of over 15% in size. Further: potency means the concentration at half of the fitted maximal effect. An outline of the steps: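 PGC/ERR reporter cells (NTP line) were seeded 2,000 per well, rested 6 h at 37 C/5% CO2, then pin-dosed with compounds in DMSO for 18 h at 37 C; luciferase read by One-Glo luminescence after 30 min at room temperature.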

Assay [16] can be described thus: qHTS assay to identify small molecule agonists of the hypoxia (HIF-1) signaling pathway (AID 1224846; active means well fitted activation curve with a large enough effect in the signal ratio in the repeat runs, not every such curve was filed as active; the % refers to the signal ratio; further: potency means the concentration at half of the fitted maximal effect). An outline of the steps:
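HRE-bla ME-180 beta-lactamase reporter cells in medium with 0.5% dialyzed FBS, pre-incubated 5 h then exposed to compounds 17 h at 37C, 5% CO2; reporter induction read with CCF4-AM FRET substrate.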

The nature of assay [17]: qHTS assay to identify small molecule antagonists of the estrogen related receptor (ERR) signaling pathway from Tox21 library (AID 1224848). Further: nearly all actives have a fitted effect of over 50% in size. Further: potency means the concentration at half of the fitted maximal effect. The procedure, abridged: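 Screening used an ERR reporter line supplied by NTP, exposed for 18 h at 37 C to library compounds delivered in DMSO. Signal was luciferase luminescence developed with ONE-Glo at room temperature for 30 min.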

Assay [18] concerns the target Thyrotropin receptor (Homo sapiens) (UniProt P16473). Briefly: qHTS assay to identify small molecule agonists of the thyroid stimulating hormone receptor (TSHR) signaling pathway (AID 1224843; calls by dose curve; further: nearly all actives have a fitted effect of over 45% in size). The procedure, abridged:
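Cell line HEK293 with TSHR; density 800/well. Exposure 30 min RT. Readout HTRF cAMP (cAMP-d2/anti-cAMP-cryptate), 1 h RT before reading.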

Assay [19] is described as follows: qHTS assay to identify small molecule agonists of the hypoxia (HIF-1) signaling pathway - cell viability counter screen (AID 1224844; calls by dose curve; further: nearly all actives have a fitted effect of over 50% in size). An outline of the steps:
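HRE-bla ME-180 cells, 2,000/well in 0.5% dialyzed FBS medium, treated 17 h at 37C with compounds. Viability read in the same wells as the bla reporter, by CellTiter-Glo luminescence after 30 min at room temperature.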

Assay [20] can be described thus: qHTS assay to identify small molecule agonists of the estrogen related receptor (ERR) signaling pathway from Tox21 library (AID 1224849; calls by dose curve; further: nearly all actives have a fitted effect of over 15% in size). The conditions noted are these: ERR reporter cell line, ONE-Glo luciferase, 18 h; at 92.4 µM (top of the series). An outline of the steps:
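ERR reporter cells (NTP line) pre-incubated 6 hours at 37 C, then exposed to compounds for 18 hours at 37 C. ONE-Glo luciferase luminescence was read after 30 minutes at room temperature.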

Values without a mark were called inactive. Results filed as inconclusive are left out. Activity calls are given as the source filed them. Unless noted, the call rests on the fitted dose curve; in most records, active means well fitted curve in the direction sought with a large enough effect in the repeat runs; inconclusive means weak or mixed curves; inactive means no such curve, though single readings can be large; an effect the other way counts as inactive or inconclusive.
On the % scale 0 is the no-effect control and ±100 the full control effect.

Sequence of Nuclear receptor subfamily 1 group I member 3 (Homo sapiens) (Q14994 whole entry, looked up): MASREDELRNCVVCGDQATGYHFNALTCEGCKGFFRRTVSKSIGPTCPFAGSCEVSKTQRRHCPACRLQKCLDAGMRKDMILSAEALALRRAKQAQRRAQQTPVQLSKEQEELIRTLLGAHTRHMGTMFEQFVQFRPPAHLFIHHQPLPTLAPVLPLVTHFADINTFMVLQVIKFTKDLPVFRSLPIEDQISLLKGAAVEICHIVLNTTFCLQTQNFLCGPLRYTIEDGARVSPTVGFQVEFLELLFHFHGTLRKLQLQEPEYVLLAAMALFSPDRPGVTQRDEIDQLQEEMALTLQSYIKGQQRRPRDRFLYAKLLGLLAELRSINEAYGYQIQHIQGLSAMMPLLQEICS
Sequence of Thyrotropin receptor (Homo sapiens) (P16473 whole entry, looked up): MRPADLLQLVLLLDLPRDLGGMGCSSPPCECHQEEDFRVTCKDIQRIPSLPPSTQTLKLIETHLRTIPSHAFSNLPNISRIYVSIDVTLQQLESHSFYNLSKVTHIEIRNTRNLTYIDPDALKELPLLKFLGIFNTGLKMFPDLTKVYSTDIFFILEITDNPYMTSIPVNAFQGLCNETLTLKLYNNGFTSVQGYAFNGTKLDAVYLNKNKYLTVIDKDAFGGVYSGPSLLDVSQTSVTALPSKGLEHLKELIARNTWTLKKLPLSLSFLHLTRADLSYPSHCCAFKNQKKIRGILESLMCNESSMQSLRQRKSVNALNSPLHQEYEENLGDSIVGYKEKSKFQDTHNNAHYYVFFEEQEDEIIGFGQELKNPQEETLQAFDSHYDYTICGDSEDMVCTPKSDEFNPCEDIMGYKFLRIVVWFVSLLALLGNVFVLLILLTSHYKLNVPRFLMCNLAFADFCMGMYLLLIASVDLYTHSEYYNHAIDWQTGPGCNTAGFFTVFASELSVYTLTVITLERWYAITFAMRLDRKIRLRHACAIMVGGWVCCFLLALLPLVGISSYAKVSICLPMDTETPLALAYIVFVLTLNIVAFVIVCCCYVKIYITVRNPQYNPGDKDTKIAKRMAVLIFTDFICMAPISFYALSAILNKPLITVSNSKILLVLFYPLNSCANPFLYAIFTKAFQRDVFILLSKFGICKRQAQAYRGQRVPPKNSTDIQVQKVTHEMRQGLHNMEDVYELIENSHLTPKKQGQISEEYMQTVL

`CC(CCc1ccccc1)NCC(O)c1ccc(O)c(C(N)=O)c1` (configuration not stated): the Potency is 27.3 µM (active) in assay [1] and 30.6 µM (active) in [3]. Also, the Potency entry in assay [2], in [4], in assay [5], in [6], in assay [7] and in assay [8] was “inactive” throughout. For the same compound, the Potency result in [9], in assay [10], in assay [11] and in assay [12] was “inactive” each time.

As to `Cc1ccc(O)c(O)c1`, the Potency in assay [1] is 47.2 µM (active); in [5] it was 47.2 µM (active); in assay [15], 13.3 µM (active). The Potency entry in [3], in [13], in assay [4], in assay [14], in assay [16] and in assay [17] was “inactive” in each case. Moreover, the Potency entry in assay [9] and in [11] was “inactive” in each case.

Turning to `CNC(=O)c1ccccc1Sc1ccc2c(/C=C/c3ccccn3)n[nH]c2c1`, the Potency in assay [1] was 26.6 µM (active); in assay [2], 0.871 µM (active); in assay [5], 1.06 µM (active); in assay [10], 9.52 µM (active). For the same compound, the Potency result in assay [3], in assay [4], in [18], in assay [19], in assay [16] and in assay [9] was “inactive” throughout. Moreover, the Potency result in assay [11] and in [12] was “inactive” in each case.

Turning to `O=S(=O)(O)c1ccccc1/C=C/c1ccc(-c2ccc(/C=C/c3ccccc3S(=O)(=O)O)cc2)cc1`, the Potency entry in assay [1], in [4], in [5], in assay [6], in assay [14] and in [15] was “inactive” in each case. Further, the Potency result in assay [18], in assay [19], in assay [8], in assay [17], in [9] and in assay [10] was “inactive” in each case. Moreover, the Potency entry in [11] is “inactive”. Also, the results for the Potency in assay [2] and in assay [16] were 57.2 µM (active) and 39.4 µM (active), respectively. Moreover, the activity change, positive = activation in assay [20] is 4.34%.

For the compound `O=[N+]([O-])c1cccc(C(F)(F)F)c1`, the Potency entry in assay [1], in assay [2], in assay [3], in [13], in assay [6] and in assay [18] was “inactive” throughout. Besides, the Potency result in [19], in assay [7], in assay [16], in assay [9], in assay [10] and in [11] was “inactive” each time. For the same compound, in assay [12], the Potency entry is “inactive”.

In the case of `CC(C)NC[C@@H](O)COc1ccc(CC(N)=O)cc1`, the Potency result in [1], in [2], in assay [3], in assay [13], in assay [6] and in assay [18] was “inactive” throughout. Further, the Potency entry in assay [19], in [8], in assay [9], in assay [10] and in assay [11] was “inactive” each time.

Consider `O=[N+]([O-])c1ccc(O)cc1C(F)(F)F`, for which the Potency in [1] was 15.4 µM (active); in assay [6], 17.2 µM (active); in [17] it was 6.11 µM (active); in [10], 34.7 µM (active). The Potency result in assay [2], in assay [5], in [14], in [18], in [19] and in assay [7] was “inactive” throughout. For the same compound, the Potency entry in [9], in assay [11] and in assay [12] was “inactive” each time. The activity change, positive = activation in assay [20] is -63.3%.

Consider `CCCC(=O)OC(C)(C)Cc1ccccc1`, for which the Potency entry in assay [1], in assay [3], in [13], in assay [4], in assay [5] and in [6] was “inactive” in each case. The Potency result in assay [7], in assay [16], in [8], in assay [9], in [10] and in [11] was “inactive” each time. Moreover, the Potency result in assay [12] is “inactive”.

The values are drawn from PubChem BioAssay (Tox21).
